# Laboratory results reported in PubChem BioAssay (NCATS).
# “And” between values parts separate entries of the source, which are not always exact repeats. Equal entries are not always repeated. Results filed as inconclusive are left out. The source made the active and inactive calls. Unless noted, calls follow the shape of the dose curve; as a rule, active = well fitted curve in the direction sought with a large enough effect; inconclusive = small, poorly fitted or top-dose-only effect, or another doubt; inactive = no such curve, though single readings can be large; an effect the other way counts as inactive or inconclusive.
# Key:
# [1] = AP1 Signaling Pathway (AID 357; active = well fitted curve in either direction with a large enough effect, not every such curve was filed as active;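 also: ME-180 reporter cells stimulated with EGF at its EC50 level; % is scaled to controls: 0 for no effect and ±100 for the full control effect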); conditions: ME-180 AP-1-bla reporter, EGF-induced, beta-lactamase ratio, 5 h
# Outline: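 First, ME-180 AP-1-bla cells were cultured overnight at 37 °C in low-serum Opti-MEM. Next, titrated compounds with EC50 EGF were incubated 5 hours. Finally, CCF4 was added for 2.5 hours and the 460/530 nm ratio recorded.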
# [2] = Stat Signaling Pathway (AID 446; active = well fitted curve in either direction with a large enough effect, not every such curve was filed as active;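 also: ME-180 cervical cancer cells given 40 pM IL-6 alongside compound; SIE-controlled beta-lactamase reporter measured as 460/530 nm FRET emission ratio; % is scaled to controls: 0 for no effect and ±100 for the full control effect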); conditions: ME-180 (cervical carcinoma) SIE beta-lactamase reporter, IL-6 stimulated, 5 h; at 17.2 µM (top of the series)
# Outline: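 Compound effects on IL-6-induced STAT reporter activity were measured in ME-180 cells. After overnight culture, cells were co-treated with 40 pM IL-6 for 5 hrs before beta-lactamase substrate loading at room temperature.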
# [3] = biological target: Glucocorticoid receptor (Homo sapiens) (UniProt P04150); assay: GR-GFP Redistribution (AID 450;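 active = compounds whose dose series gives a full or clear partial fitted curve of increased nuclear translocation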; also: potency is read from the fitted curve at half-maximal effect); conditions: U2OS GR-GFP nuclear translocation, laser cytometry, 2 h
# [4] = biological target: Glucocorticoid receptor (Homo sapiens) (UniProt P04150); assay: GR-EFC Redistribution (AID 451; calls by dose curve; also: potency is read from the fitted curve at half-maximal effect); conditions: CHO-K1 GR-EFC translocation, beta-gal luminescence, 2 h
# Outline: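 CHO-K1 cells stably expressing nuclear-localized β-gal enzyme acceptor and GR fused C-terminally to the enzyme donor fragment; ligand-driven nuclear translocation restores β-gal by complementation. Compounds titrated up to 46 uM final, 2 h at 37 °C; luminescence read.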
# [5] = biological target: Mitogen-activated protein kinase 10 (Mus musculus) (UniProt Q61831); assay: JNK3 AlphaScreen Assay (AID 530; active = well fitted curve in either direction with a large enough effect, not every such curve was filed as active;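 also: kinase came from lysate of stimulated human HepG2 cells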; also: potency is read from the fitted curve at half-maximal effect;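 as to activity change, negative = inhibition: signal reports phosphorylation of biotinylated GST-cJun 1-79 at Ser73 with 10 µM ATP; % is scaled to controls: 0 for no effect and ±100 for the full control effect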)
# Outline: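 Biotinylated GST-cJun(1-79) served as substrate for JNK3 in HepG2 lysates stimulated with IL-1beta and TNF-alpha. ATP was 10 uM final, pH 7.6. Ser73 phosphorylation was quantified by AlphaScreen (680 nm excitation).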
# [6] = biological target: Guanine nucleotide-binding protein G(i) subunit alpha-1 (Homo sapiens) (UniProt P63096); assay: qHTS Assay for Inhibitors of RGS12 GoLoco Motif Activity (Green Fluorophore) (AID 879);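 also: 0% = labeled peptide with Gαi1 and full inhibition = labeled peptide alone without protein; negative values mean loss of peptide binding seen as reduced polarization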
# Outline: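 A drop in FITC polarization marked displacement of the FITC-tagged RGS12 GoLoco peptide (10 nM) from Gαi1 (50 nM). Compounds were incubated 10 min at room temperature in Tris pH 7.5 buffer containing 150 mM NaCl, 0.1 mM GDP and 0.05% NP40; unlabeled peptide titration served as control.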
# [7] = biological target: Muscarinic acetylcholine receptor M1 (Rattus norvegicus) (UniProt P08482); assay: qHTS Assay for Antagonists of Acetylcholine Muscarinic M1 Receptor: Kinetic Measurement of Intracellular Calcium Response (AID 943); also: potency is read from the fitted curve at half-maximal effect; nearly all actives have a fitted effect of over 75% in size
# Outline: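 Quantitative HTS in CHO-M1 (rat receptor) cells: 10 min compound exposure ahead of 100 nM carbachol, Fluo-4 fluorescence followed 4 min, value expressed as peak-to-basal ratio.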
# [8] = biological target: Muscarinic acetylcholine receptor M1 (Rattus norvegicus) (UniProt P08482); assay: qHTS Assay for Antagonists of Acetylcholine Muscarinic M1 Receptor: Measurement of IP-One Response (AID 944); also: potency is read from the fitted curve at half-maximal effect; nearly all actives have a fitted effect of over 75% in size
# Outline: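 Antagonism was measured as loss of carbachol-driven (EC80) IP1 accumulation in CHO cells carrying rat M1, using a homogeneous IP-One TR-FRET kit read at 620 and 665 nm.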
# [9] = biological target: Pyruvate kinase (Leishmania mexicana) (UniProt Q27686); assay: qHTS Validation Assay for Inhibitors of Leishmania Mexicana Pyruvate Kinase (AID 945); also: potency is read from the fitted curve at half-maximal effect;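 as to activity change, negative = inhibition: 0% = DMSO only neutral control wells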
# Outline: (§1)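 Substrate mix (0.5 mM PEP, 0.1 mM ADP, 7 mM MgCl2, 50 mM KCl, pH 7.2 imidazole) received compound by pin tool, then 0.2 nM LmPYK E451W. After 1 h at room temperature, PKLight was added and luminescence measured.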
# [10] = biological target: Pyruvate kinase PKM (Homo sapiens) (UniProt P14618); assay: qHTS Assay for Activators of Human Muscle Pyruvate Kinase (AID 954; active = well fitted curve in the direction sought with a large enough effect, not every such curve was filed as active;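 also: 0% = uninhibited enzyme and -100% = no enzyme or full thiadiazolimine inhibition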)
# Outline: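 A coupled luminescent readout tracked ATP made from ADP by purified PKM2. Final conditions included 0.1 nM enzyme, PEP and ADP at 0.5 and 0.1 mM, pH 7.2 imidazole buffer with BSA, and a one-hour room-temperature reaction.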
# [11] = biological target: Alpha-galactosidase A (Homo sapiens) (UniProt P06280); assay: Counterscreen for Glucocerebrosidase Inhibitors: qHTS Assay for Human alpha-Galactosidase at pH 4.5 (AID 992); also: 0% is about no effect
# Outline: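 Citrate buffer pH 4.5, Tween-20 0.005%. Enzyme 2 nM, substrate 80 uM, 20 min RT. Stop pH 10. Fluorescence Ex 365/Em 440. AC50 by Hill fit.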
# [12] = biological target: alpha-glucosidase (Oryza sativa, rice) (UniProt Q653V4); assay: Counterscreen for Glucocerebrosidase Inhibitors: qHTS Assay for Rice alpha-Glucosidase at pH 5.0 (AID 997);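 also: 0% = full activity with enzyme and -100% = basal without enzyme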
# Outline: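 Endpoint fluorogenic assay at pH 5.0: compounds (0.7 nM to 77 uM) titrated against 4 nM rice enzyme and 400 uM 4-MU-alpha-glucoside for 20 min at room temperature; NaOH/glycine stop, read ex 365/em 440 nm, Hill-fitted AC50.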
# [13] = qHTS Assay for Lipid Storage Modulators (AID 1519; calls by dose curve); conditions: Drosophila S3 cells, BODIPY lipid droplet/cell ratio, laser cytometry, cells loaded with oleic acid
# Outline: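 Cells seeded at 5,000 per well were treated with compounds over a concentration series and loaded with oleic acid (400 uM, as added). Lipid droplet fluorescence (488 nm excitation, 500-530 nm channel) was read by laser-scanning cytometry and normalized to 20 uM Triacsin C.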
# [14] = biological target: Ubiquitin carboxyl-terminal hydrolase 1 (Homo sapiens) (UniProt O94782); assay: Inhibitors of USP1/UAF1: Pilot qHTS (AID 504865);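 also: rhodamine fluorescence freed from ubiquitin-rhodamine substrate followed over time; top concentration of the series differs between compounds; % is scaled to controls: 0 for no effect and ±100 for the full control effect; nearly all actives have a fitted effect of over 35% in size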
# Outline: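 Enzyme-free wells gave the negative control, while test wells held 1nM USP1/UAF1 preincubated with compound for 15 min at room temperature. Ub-Rho at 150nM final started the reaction, and fluorescence at 480/540 nm was recorded kinetically.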
# [15] = biological target: DNA dC->dU-editing enzyme APOBEC-3G (Homo sapiens) (UniProt Q9HC16); assay: qHTS for inhibitors of Vif-A3G interactions: Validation (AID 588379); also: potency is read from the fitted curve at half-maximal effect; as to activity change, negative = inhibition: 0% is about no effect
# Outline: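 Yellow fluorescence (Ex 488, Em 500-530) of Vif-coexpressing HeLa A3G-eYFP cells, scanned by Acumen cytometer, reports blocked A3G degradation. Cells plated at 700/well overnight at 37 deg C before compound addition, then a further overnight compound incubation at 37 deg C.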
# [16] = system: Zika virus NS2B-NS3 protease; assay: Primary screen GU AMC qHTS for Zika virus inhibitors (AID 1347154);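 also: 0% = no-inhibitor control and -100% = no-enzyme control; nearly all actives have a fitted effect of over 70% in size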
# Outline: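 Unlinked Zika NS2B hydrophilic domain/NS3 protease domain noncovalent complex (25 nM final) in 10 mM Tris-HCl pH 8.0, 0.01% Tween 20, with AMC peptide substrate. Fluorescence (ex 340, em 450 nm) change over 15 min, room temperature; percent inhibition fitted to 4-parameter Hill equation.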
# [17] = Counterscreen qHTS for small molecule stabilizers of the endoplasmic reticulum resident proteome: GLuc-NoTag assay (AID 1508627); also: potency is read from the fitted curve at half-maximal effect;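 as to activity change, negative = inhibition: 0% = thapsigargin alone and -100% = DMSO vehicle control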
# Outline: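 Secreted GLuc lacking the SERCaMP modification is measured in SH-SY5Y cells exposed to compound for 19 h and then to thapsigargin (100 nM, 4 h) to deplete ER calcium; hits retested at 11 concentrations, up to 76.6 uM.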
# [18] = Confirmatory qHTS for small molecule stabilizers of the endoplasmic reticulum resident proteome: Secreted ER Calcium Modulated Protein (SERCaMP) assay (AID 1508628); also: % is scaled to controls: 0 for no effect and ±100 for the full control effect; nearly all actives have a fitted effect of over 40% in size
# Outline: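 GLuc-SERCaMP-expressing SH-SY5Y cells, pretreated 16 h with compound, are challenged with thapsigargin to empty ER calcium stores; after 4 h, coelenterazine is added directly to the medium and luminescence is imaged.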
# [19] = Primary qHTS for small molecule stabilizers of the endoplasmic reticulum resident proteome: Secreted ER Calcium Modulated Protein (SERCaMP) assay (AID 1508630); also: % is scaled to controls: 0 for no effect and ±100 for the full control effect
# Outline: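 The SH-SY5Y reporter protocol was run at 3 concentrations up to 38.3 uM (primary) or 11 concentrations (follow-up): 16 h compound, 100 nM thapsigargin for 4 h, then extracellular luciferase luminescence.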
# [20] = biological target: Cytochrome P450 1A2 (Homo sapiens) (UniProt P05177); assay: p450-cyp1a2 (AID 410; calls by dose curve; also: potency is read from the fitted curve at half-maximal effect)
# Outline: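 Read-out is luminescence from luciferin produced by CYP1A2 demethylation of Luciferin-ME (100uM, at Km). Detection reagent stopped the 60 min NADPH-dependent reaction; signals were normalized to 57 uM furafylline.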
# [21] = biological target: 3',5'-cyclic-AMP phosphodiesterase 4B (Homo sapiens) (UniProt Q07343); assay: qHTS Assay for Inhibitors of PDE-IV (AID 607; active = well fitted activation curve with a large enough effect in the main read-out, with a control signal flat, not every such curve was filed as active; also: % of control where 0% means no effect)
# Outline: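 ACTOne HEK293 cells carry a modified cAMP-gated CNG channel and express endogenous PDE4; plated 1000 cells/well, compounds up to 22.9 uM final. Membrane-potential dye fluorescence (ex 535/em 590) was read; parental cells received 10 uM forskolin + 100 uM RO 20-1724.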
# [22] = biological target: Cytochrome P450 2C9 (Homo sapiens) (UniProt P11712); assay: qHTS Assay for Inhibitors and Substrates of Cytochrome P450 2C9 (AID 883); also: potency is read from the fitted curve at half-maximal effect; nearly all actives have a fitted effect of over 60% in size
# Outline: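 Human CYP2C9 (10nM) hydroxylated Luciferin-H (100uM, at its KM) to luciferin in 25mM KPO4. Compound was preincubated 10 min at 37C, then NADPH regeneration started a 60 min reaction at 37C. Luminescence was read after detection reagent, normalized to 57uM sulphaphenazole.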
# [23] = biological target: Cytochrome P450 3A4 (Homo sapiens) (UniProt P08684); assay: qHTS Assay for Activators of Cytochrome P450 3A4 (AID 885); also: nearly all actives have a fitted effect of over 65% in size
# Outline: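 CYP3A4 activity: Luciferin-PPXE O-dealkylation, 25uM substrate, 200mM KPO4, RT throughout. Read-out is luciferase luminescence; higher values reflect activation.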
# [24] = biological target: Cytochrome P450 2C19 (Homo sapiens) (UniProt P33261); assay: qHTS Assay for Inhibitors and Substrates of Cytochrome P450 2C19 (AID 899); also: potency is read from the fitted curve at half-maximal effect; nearly all actives have a fitted effect of over 60% in size
# Outline: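 Human CYP2C19 (5nM) with Luciferin-H EGE at 10uM (its KM) in 50mM KPO4 was preincubated with compound for 10 min at 37C. NADPH regeneration started a 60 min 37C reaction. Luciferin was read by luminescence, normalized to 57uM ketoconazole.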
# [25] = qHTS Assay for Identification of Small Molecule Agonists for Thrombopoietin (TPO) Signaling Pathway (AID 917); also: potency is read from the fitted curve at half-maximal effect
# Outline: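 Human TPO receptor–transfected Ba/F3 cells (murine, IL-3-dependent) in IL-3-deficient medium; compounds plus TPO at EC50, 26 pM final; 24 hrs, 37 C; GpIIb-luciferase luminescence after 10 min RT detection.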
# [26] = biological target: Pyruvate kinase PKM (Homo sapiens) (UniProt P14618); assay: qHTS Assay for Inhibitors of Human Muscle Pyruvate Kinase (AID 958); conditions: purified human PKM enzyme activity
# Outline: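 Luminescence from a luciferase ATP-detection/stop reagent reported PKM2 activity. Reactions contained 0.1 nM purified human enzyme, 0.5 mM PEP, 0.1 mM ADP and 7 mM MgCl2 at pH 7.2, run 1 h at RT.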
# [27] = biological target: Pyruvate kinase (Leishmania mexicana) (UniProt Q27686); assay: qHTS Validation Assay for Activators of Leishmania Mexicana Pyruvate Kinase (AID 959)
# Outline: as §1
# [28] = measured here: cell count channel max response
# [29] = measured here: lipid channel max response
# Chain of DNA dC->dU-editing enzyme APOBEC-3G (Homo sapiens) (Q9HC16 whole entry, looked up): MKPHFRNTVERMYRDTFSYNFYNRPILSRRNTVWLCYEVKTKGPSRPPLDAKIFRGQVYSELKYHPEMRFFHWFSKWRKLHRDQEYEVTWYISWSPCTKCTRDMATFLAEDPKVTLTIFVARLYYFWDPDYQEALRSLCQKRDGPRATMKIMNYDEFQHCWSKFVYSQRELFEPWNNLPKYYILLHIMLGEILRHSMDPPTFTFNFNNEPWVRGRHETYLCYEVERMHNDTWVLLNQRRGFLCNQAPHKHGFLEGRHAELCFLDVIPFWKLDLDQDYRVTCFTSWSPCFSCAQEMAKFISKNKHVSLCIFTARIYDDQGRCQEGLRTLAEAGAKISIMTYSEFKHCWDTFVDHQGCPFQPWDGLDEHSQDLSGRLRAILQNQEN
# Chain of Glucocorticoid receptor (Homo sapiens) (P04150 whole entry, looked up, the tested form may be a part): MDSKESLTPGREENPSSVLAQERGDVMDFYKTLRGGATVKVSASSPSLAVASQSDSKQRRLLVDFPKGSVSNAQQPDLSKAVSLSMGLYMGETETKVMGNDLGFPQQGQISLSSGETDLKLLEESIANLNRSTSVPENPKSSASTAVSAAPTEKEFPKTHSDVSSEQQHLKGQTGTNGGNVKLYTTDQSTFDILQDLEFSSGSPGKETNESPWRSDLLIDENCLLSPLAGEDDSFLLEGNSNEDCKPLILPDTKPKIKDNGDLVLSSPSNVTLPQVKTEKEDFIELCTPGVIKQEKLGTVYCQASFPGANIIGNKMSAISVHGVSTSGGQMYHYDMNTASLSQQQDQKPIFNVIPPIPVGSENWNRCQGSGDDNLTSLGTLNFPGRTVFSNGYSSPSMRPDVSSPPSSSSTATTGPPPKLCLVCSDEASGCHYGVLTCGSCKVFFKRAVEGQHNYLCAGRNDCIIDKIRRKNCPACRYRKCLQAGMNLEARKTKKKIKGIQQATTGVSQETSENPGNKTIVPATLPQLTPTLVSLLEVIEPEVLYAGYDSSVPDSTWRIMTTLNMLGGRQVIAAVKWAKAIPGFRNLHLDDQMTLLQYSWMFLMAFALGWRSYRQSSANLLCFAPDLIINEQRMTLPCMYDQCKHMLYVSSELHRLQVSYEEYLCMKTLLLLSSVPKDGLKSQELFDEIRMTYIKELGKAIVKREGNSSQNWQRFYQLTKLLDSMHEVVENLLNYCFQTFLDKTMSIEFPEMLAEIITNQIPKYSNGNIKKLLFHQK
# Chain of Pyruvate kinase (Leishmania mexicana) (Q27686 2-499 E452W): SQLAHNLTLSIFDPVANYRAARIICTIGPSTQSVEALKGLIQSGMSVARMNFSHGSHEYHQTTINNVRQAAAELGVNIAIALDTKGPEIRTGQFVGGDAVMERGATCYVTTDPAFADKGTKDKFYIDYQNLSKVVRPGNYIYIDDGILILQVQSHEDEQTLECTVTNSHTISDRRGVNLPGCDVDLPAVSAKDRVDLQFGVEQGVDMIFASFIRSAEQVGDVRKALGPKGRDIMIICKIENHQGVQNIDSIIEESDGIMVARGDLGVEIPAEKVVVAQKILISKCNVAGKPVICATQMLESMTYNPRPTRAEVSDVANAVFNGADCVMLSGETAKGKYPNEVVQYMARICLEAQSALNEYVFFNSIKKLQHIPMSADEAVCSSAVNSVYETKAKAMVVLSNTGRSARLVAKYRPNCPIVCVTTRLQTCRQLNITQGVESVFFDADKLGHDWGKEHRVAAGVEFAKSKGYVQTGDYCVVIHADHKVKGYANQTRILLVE
# Chain of Pyruvate kinase PKM (Homo sapiens) (P14618 whole entry, looked up): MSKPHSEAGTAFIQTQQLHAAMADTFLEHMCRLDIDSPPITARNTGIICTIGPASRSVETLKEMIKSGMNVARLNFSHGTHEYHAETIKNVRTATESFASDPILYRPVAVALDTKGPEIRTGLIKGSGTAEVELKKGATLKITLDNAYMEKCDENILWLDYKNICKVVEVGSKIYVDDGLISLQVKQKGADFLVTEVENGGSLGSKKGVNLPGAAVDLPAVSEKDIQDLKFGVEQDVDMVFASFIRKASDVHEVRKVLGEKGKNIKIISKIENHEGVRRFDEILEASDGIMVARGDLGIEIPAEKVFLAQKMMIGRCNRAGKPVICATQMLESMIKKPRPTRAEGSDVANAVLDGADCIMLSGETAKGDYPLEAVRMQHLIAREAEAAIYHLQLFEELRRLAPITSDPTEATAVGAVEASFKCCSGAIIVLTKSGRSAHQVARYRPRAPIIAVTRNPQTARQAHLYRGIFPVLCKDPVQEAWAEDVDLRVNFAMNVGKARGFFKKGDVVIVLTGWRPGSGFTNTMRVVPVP
# Chain of Muscarinic acetylcholine receptor M1 (Rattus norvegicus) (P08482 whole entry, looked up): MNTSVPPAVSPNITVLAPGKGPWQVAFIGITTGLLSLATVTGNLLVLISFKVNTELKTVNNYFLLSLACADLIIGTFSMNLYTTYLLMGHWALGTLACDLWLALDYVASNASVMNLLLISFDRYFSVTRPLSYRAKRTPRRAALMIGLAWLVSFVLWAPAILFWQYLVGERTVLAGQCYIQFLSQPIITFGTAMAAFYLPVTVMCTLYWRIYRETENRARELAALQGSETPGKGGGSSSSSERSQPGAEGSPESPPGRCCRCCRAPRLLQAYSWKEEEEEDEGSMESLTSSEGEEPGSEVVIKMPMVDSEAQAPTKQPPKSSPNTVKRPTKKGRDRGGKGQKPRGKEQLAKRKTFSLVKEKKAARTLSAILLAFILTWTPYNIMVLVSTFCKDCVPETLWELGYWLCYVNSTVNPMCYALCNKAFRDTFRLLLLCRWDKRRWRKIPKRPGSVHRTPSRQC
# Chain of Cytochrome P450 1A2 (Homo sapiens) (P05177 whole entry, looked up): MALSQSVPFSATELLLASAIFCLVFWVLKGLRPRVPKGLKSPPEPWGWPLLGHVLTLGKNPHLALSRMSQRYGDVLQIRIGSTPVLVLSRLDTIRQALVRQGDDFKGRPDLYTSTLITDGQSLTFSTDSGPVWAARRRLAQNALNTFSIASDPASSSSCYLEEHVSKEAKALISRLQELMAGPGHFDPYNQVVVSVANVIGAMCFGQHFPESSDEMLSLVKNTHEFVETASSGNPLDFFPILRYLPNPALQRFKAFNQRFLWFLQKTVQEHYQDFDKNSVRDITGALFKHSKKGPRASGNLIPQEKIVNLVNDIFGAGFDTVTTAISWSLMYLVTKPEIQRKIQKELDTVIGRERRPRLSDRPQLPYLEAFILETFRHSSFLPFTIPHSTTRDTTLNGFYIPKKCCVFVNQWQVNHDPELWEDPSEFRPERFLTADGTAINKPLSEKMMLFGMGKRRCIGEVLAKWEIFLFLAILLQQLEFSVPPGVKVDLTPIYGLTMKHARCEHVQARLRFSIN
# Chain of Alpha-galactosidase A (Homo sapiens) (P06280 whole entry, looked up): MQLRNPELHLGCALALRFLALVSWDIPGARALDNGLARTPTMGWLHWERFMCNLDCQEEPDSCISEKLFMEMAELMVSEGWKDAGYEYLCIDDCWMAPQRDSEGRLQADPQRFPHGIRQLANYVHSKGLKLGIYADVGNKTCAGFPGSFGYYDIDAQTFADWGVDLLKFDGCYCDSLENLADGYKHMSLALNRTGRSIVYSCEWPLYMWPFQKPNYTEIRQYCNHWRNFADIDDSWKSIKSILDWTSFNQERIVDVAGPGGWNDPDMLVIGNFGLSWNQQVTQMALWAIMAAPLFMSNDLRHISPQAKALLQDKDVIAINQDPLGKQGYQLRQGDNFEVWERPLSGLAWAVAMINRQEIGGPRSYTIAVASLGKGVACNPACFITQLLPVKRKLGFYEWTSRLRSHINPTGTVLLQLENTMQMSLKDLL
# Chain of 3',5'-cyclic-AMP phosphodiesterase 4B (Homo sapiens) (Q07343 whole entry, looked up): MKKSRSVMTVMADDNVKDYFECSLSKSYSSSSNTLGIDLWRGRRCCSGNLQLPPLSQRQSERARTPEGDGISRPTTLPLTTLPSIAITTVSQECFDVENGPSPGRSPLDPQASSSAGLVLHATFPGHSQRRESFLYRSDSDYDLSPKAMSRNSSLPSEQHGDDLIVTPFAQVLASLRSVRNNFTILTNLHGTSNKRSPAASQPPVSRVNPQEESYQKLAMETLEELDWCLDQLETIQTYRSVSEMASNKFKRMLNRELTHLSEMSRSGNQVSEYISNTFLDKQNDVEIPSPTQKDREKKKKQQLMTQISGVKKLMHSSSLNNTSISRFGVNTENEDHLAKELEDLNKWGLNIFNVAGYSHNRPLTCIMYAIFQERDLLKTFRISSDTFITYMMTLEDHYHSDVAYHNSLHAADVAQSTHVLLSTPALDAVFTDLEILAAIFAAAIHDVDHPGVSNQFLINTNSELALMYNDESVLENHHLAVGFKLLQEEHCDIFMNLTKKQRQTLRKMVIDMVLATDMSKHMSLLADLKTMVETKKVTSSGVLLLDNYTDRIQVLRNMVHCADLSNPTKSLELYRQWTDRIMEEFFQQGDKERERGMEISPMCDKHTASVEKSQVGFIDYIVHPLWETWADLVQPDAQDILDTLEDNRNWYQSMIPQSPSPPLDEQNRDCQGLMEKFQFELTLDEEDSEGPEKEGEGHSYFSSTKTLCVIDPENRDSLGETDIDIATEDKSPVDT
# Chain of Guanine nucleotide-binding protein G(i) subunit alpha-1 (Homo sapiens) (P63096 whole entry, looked up): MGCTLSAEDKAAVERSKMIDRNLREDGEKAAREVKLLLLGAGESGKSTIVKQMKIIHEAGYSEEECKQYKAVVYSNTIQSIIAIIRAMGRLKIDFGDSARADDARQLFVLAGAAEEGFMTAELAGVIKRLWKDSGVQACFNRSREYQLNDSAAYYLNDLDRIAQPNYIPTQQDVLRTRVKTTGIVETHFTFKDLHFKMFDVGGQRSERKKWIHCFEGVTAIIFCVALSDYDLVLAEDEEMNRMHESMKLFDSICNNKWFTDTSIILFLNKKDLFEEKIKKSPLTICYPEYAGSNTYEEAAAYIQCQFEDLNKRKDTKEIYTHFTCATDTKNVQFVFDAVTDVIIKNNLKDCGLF
smiles,measurement,setting,value
C[C@@H]([C@H](O)c1ccc(O)cc1)N1CCC(Cc2ccccc2)CC1,"activity change, negative = inhibition",[1]; at 17.2 µM (top of the series),-4.89% (inactive)
same,"activity change, negative = inhibition",[1]; at 38 µM (top of the series),-7.76% (inactive)
same,"activity, negative = inhibition",[2],8.14% (inactive)
same,Potency,[3],> 46 µM (inactive) and > 20.6 µM (inactive)
same,Potency,[4],> 46 µM (inactive) and > 20.6 µM (inactive)
same,Potency,[5],inactive
same,outcome,[6],inactive
same,Potency,[7],12.6 µM (active)
same,Potency,[8],7.94 µM (active)
same,Potency,[9],inactive
same,outcome,[10],inactive
same,outcome,[11],inactive
same,outcome,[12],inactive
same,"activity change, negative = inhibition",[13]; at 25.7 µM (top of the series),-1.79% (inactive)
same,max response,[13]; [28],-1.79%
same,max response,[13]; [29],-6.29%
same,Potency,[14],inactive
same,Potency,[15],inactive
same,Potency,[16],inactive
same,Potency,[17],inactive
O=C(O)C1NCCN(C(=O)c2ccc3c(ccc4ccccc43)c2)C1C(=O)O (stereo unspecified),Potency,[16],inactive
same,Potency,[17],inactive
same,Potency,[18],inactive
CCCCC/C=C\C/C=C\C/C=C\C/C=C\CCCC(=O)O[C@H](COCCCCCCCCCCCCCCCC)COP(=O)([O-])OCC[N+](C)(C)C,"activity change, negative = inhibition",[16],13.2% [at 6.83 µM] (inactive)
same,"activity change, negative = inhibition",[19],-11.5% [at 3.88 µM] (inactive)
COc1ccc2c3c1O[C@H]1C[C@H](O)C=C[C@@]31CCN(C)C2,Potency,[3],> 46 µM (inactive)
same,Potency,[4],> 46 µM (inactive)
same,Potency,[5],inactive
same,"activity change, negative = inhibition",[13]; at 57.5 µM (top of the series),3.95% (inactive)
same,max response,[13]; [28],9.55%
same,max response,[13]; [29],14.8%
same,Potency,[15],inactive
same,Potency,[16],inactive
same,Potency,[17],inactive
O=C(O)[C@H]1CCCN1,Potency,[16],inactive
same,Potency,[19],inactive
CN(C)c1ccc(/C=C2/C(=O)Nc3ccccc32)cc1,Potency,[20],398 nM (active) and 100 nM (active)
same,Potency,[3],> 46 µM (inactive)
same,Potency,[4],> 46 µM (inactive)
same,Potency,[5],5.01 µM (active)
same,Potency,[21],inactive
same,outcome,[6],inactive
same,Potency,[22],5.01 µM (active)
same,Potency,[23],inactive
same,Potency,[24],20 µM (active)
same,Potency,[25],0.0631 µM (active)
same,Potency,[8],14.1 µM (active)
same,Potency,[9],3.16 µM (active)
same,outcome,[10],inactive
same,Potency,[26],3.16 µM (active)
same,Potency,[27],inactive
same,outcome,[11],inactive
same,outcome,[12],inactive
same,Potency,[15],26.6 µM (active)
same,Potency,[16],inactive
same,Potency,[17],35.5 µM (active)
